{"source": "PubChem BioAssay", "note": "A number with no mark means an inactive call. How the calls were made is not given here.", "data": [{"molecular_target": "Pantothenate synthetase (Mycobacterium tuberculosis (strain ATCC 25618 / H37Rv)) (UniProt P9WIL5)", "sequence (P9WIL5 whole entry, looked up)": "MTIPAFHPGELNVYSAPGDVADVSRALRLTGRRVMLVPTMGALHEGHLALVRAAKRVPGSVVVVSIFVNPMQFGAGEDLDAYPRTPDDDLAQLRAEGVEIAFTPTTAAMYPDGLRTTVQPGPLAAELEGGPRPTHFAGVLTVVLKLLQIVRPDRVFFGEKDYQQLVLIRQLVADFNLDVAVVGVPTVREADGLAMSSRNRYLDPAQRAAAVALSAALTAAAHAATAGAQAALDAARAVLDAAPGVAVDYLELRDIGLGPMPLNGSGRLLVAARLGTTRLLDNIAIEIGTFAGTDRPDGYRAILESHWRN", "experiment": "Coupled enzyme confirmation of inhibitors against recombinant Mtb PanC (AID 375);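 further: 0% = full reaction with vehicle and 100% = no enzyme background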", "conditions": "coupled enzyme assay; at 10 µM, active compounds read high", "units": {"inhibition": "%"}, "values": [{"smiles": "O=C(CSc1nnc2sc3ccccc3n12)c1ccco1", "inhibition": 0}, {"smiles": "O=C(Nc1ccc(NC(=O)C2CC2)cn1)c1ccccc1Cl", "inhibition": 0}, {"smiles": "CC(C)(C)c1cc(C(=O)O)nn1-c1ccccc1", "inhibition": 0}, {"smiles": "Cc1cccc(N2C(=O)CC(N3CCN(Cc4ccc(Cl)cc4)CC3)C2=O)c1", "note": "(stereo not given)", "inhibition": 0}, {"smiles": "COc1ccc(C(=O)CSc2nnc(-c3ccc(C)cc3)o2)cc1", "inhibition": 1}, {"smiles": "Cn1c(SCc2ccc3c(c2)OCO3)nnc1-c1ccccc1", "inhibition": 0}, {"smiles": "CCOC(=O)c1c(C)c(C(=O)NCC2CCCO2)c(C)n1C", "note": "(stereo not given)", "inhibition": 7}, {"smiles": "CC1=C(C(=O)OCC(C)C)C(c2cc3c(cc2Br)OCO3)NC(=O)N1C", "note": "(stereo not given)", "inhibition": 0}, {"smiles": "CCOC(=O)N1CCN(C(=O)COc2ccc(S(=O)(=O)NC(C)C)cc2)CC1", "inhibition": 0}, {"smiles": "Cc1ccc(C)n1-c1ccc(-n2cnnn2)cc1", "inhibition": 2}, {"smiles": "Cc1ccc(NC(=O)Nc2ccc3c(c2)N(C)C(=O)CS3)nc1", "inhibition": 5}, {"smiles": "CCC(C(=O)NC(C)CCc1ccco1)n1nc(C)n2c(cc3occc32)c1=O", "note": "(stereo not given)", "inhibition": 0}, {"smiles": "COC(=O)CCc1c(C)c(C#N)c2nc3ccccc3n2c1N1CCCC1", "inhibition": 0}, {"smiles": "COc1ccccc1OCCn1c(=O)sc2ccccc21", "inhibition": 0}, {"smiles": "CC(C)C(NC(=O)OCc1ccccc1)C(=O)OCC(=O)NCc1ccco1", "note": "(stereo not given)", "inhibition": 7}, {"smiles": "CC(O)CN(Cc1cccc(Cl)c1)CC(C)O", "note": "(stereo not given)", "inhibition": 5}, {"smiles": "CS(=O)(=O)N(CC(=O)NCc1ccncc1)Cc1ccc(Cl)cc1", "inhibition": 0}, {"smiles": "O=C(CN1CCC(NC(=O)c2ccc(F)cc2)CC1)NCc1ccccc1F", "inhibition": 5}, {"smiles": "O=C(NC1=NCCS1)c1nc(-c2ccccc2)n(-c2ccccc2)n1", "inhibition": 3}, {"smiles": "C/C=C/Cn1c(SCCCc2ccccc2)nc2c1c(=O)[nH]c(=O)n2C", "inhibition": 0}, {"smiles": "CSc1nc2c(c(=O)n1C)SC(C)C2", "note": "(stereo not given)", "inhibition": 0}, {"smiles": "CCNC(=O)C1CC(=O)N(Cc2ccc3c(c2)OCO3)C(=Nc2ccc(F)cc2)S1", "note": "(stereo not given)", "inhibition": 0}, {"smiles": "O=C(CSCc1ccc(F)cc1)NC1CCCC1", "inhibition": 0}, {"smiles": "O=C1c2ccccc2C(Nc2ccc3c(c2)OCCO3)N1Cc1ccc2c(c1)OCO2", "note": "(stereo not given)", "inhibition": 1}, {"smiles": "Nc1nc(-c2ccccc2Br)cs1", "inhibition": 3}, {"smiles": "CCc1n[nH]c2c1C(=O)CC(C)(C)C2", "inhibition": 2}, {"smiles": "O=C(Nc1cccnc1)c1noc2c1CCCCC2", "inhibition": 0}, {"smiles": "COc1cccc(C(=O)Nc2ccc(C)cc2)c1", "inhibition": 1}, {"smiles": "O=C(Nc1ccccc1-c1ccccc1)NC1CCN(CC(=O)N2CCOCC2)CC1", "inhibition": 0}, {"smiles": "Cc1noc(C)c1S(=O)(=O)NCCN1CCN(c2ccccc2)CC1", "inhibition": 4}, {"smiles": "Cc1onc(-c2ccccc2)c1C(=O)Nc1ccnn1C1CCCCC1", "inhibition": 1}, {"smiles": "CCCOc1ccc(N2C(=O)CC(NCCCN3CCC(C(N)=O)CC3)C2=O)cc1", "note": "(stereo not given)", "inhibition": 4}, {"smiles": "COc1ccc(S(=O)(=O)Nc2ccc(F)c(F)c2)cc1Cl", "inhibition": 0}, {"smiles": "O=C(O)c1ccc(S(=O)(=O)Cc2ccccc2)cc1", "inhibition": 0}, {"smiles": "COc1ccc(CN(C(=O)c2cccs2)c2nccs2)cc1OC", "inhibition": 3}, {"smiles": "COc1ccc(CCNC(=O)CCN2C(=O)C3CC=CCC3C2=O)cc1OC", "note": "(stereo not given)", "inhibition": 0}, {"smiles": "O=C(OCC(=O)N1CCc2ccccc21)C1=COCCO1", "inhibition": 0}, {"smiles": "CCOc1ccccc1NC(=O)CSc1nnc(Cc2cccn2C)n1-c1ccc(F)cc1", "inhibition": 5}, {"smiles": "O=C(Nc1ccc2c(c1)OCCO2)C1CCCN1S(=O)(=O)c1cccc2cccnc12", "note": "(stereo not given)", "inhibition": 0}, {"smiles": "CCCCOc1ccccc1NC(=O)c1ccco1", "inhibition": 0}]}]}
